{
  "source": "PubChem BioAssay (NCATS)",
  "key": {"[1]": {"assay": "AP1 Signaling Pathway (AID 357); also: % is scaled to controls: 0 for no effect and ±100 for the full control effect", "conditions": "ME-180 AP-1-bla reporter, EGF-induced, beta-lactamase ratio, 5 h; at 17.2 µM (top of the series) unless noted", "outline": "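AP-1-bla ME-180 cells, Opti-MEM + 0.5% dialyzed FBS, plated overnight 37 °C. Cpd titration + EC50 EGF, 5 h 37 °C. CCF4 2.5 h RT; ex 405, em 460/530 ratio → %activity, AC50.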"}, "[2]": {"assay": "NFAT Signaling Pathway (AID 444);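 also: carbachol stimulus at about its EC50 of 1 µM final; % is scaled to controls: 0 for no effect and ±100 for the full control effect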", "conditions": "Jurkat NFAT-bla M1, carbachol, beta-lactamase ratio, 5 h; at 17.2 µM (top of the series) unless noted", "outline": "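Jurkat cells carrying an NFAT-driven β-lactamase reporter and co-transfected muscarinic M1 receptor were treated with compound plus carbachol (1 uM final, an EC50 level) for 5 h at 37 °C. CCF4 loading followed for 1 h at RT; 460/530 nm ratio gave %activity.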"}, "[3]": {"assay": "Stat Signaling Pathway (AID 446);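 also: ME-180 cervical cancer cells given 40 pM IL-6 alongside compound; SIE-controlled beta-lactamase reporter measured as 460/530 nm FRET emission ratio; % is scaled to controls: 0 for no effect and ±100 for the full control effect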", "conditions": "ME-180 SIE beta-lactamase reporter, IL-6 stimulated, 5 h; at 17.2 µM (top of the series) unless noted", "outline": "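Reporter line: ME-180 cervical carcinoma, SIE-beta-lactamase. Treatment: compound with 40 pM IL-6, 5 hrs, 37 C, in low-serum OPTI-MEM with 10 mM HEPES pH 7.3. Detection: 460/530 nm fluorescence.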"}, "[4]": {"molecular_target": "Cytochrome P450 1A2 (Homo sapiens) (UniProt P05177)", "sequence (P05177 whole entry, looked up)": "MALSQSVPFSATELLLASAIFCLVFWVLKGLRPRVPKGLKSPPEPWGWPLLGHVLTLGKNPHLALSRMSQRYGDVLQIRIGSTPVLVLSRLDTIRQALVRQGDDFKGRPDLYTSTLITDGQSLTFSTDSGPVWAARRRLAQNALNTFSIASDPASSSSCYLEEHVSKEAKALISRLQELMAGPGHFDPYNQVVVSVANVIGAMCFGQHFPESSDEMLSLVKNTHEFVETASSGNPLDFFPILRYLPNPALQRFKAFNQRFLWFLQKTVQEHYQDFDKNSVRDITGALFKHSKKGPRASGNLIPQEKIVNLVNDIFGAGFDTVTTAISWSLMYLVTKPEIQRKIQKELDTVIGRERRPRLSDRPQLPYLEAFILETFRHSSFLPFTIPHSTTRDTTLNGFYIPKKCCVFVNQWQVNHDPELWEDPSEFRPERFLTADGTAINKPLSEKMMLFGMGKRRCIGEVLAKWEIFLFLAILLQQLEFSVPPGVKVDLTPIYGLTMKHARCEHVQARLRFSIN", "assay": "p450-cyp1a2 (AID 410; calls by dose curve; also: potency is read from the fitted curve at half-maximal effect)", "outline": "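20nM CYP1A2 with 100uM Luciferin-ME (at Km) in 100mM KPO4; compound preincubated 10 min, NADPH regeneration added, 60 min at room temperature. Luciferin quantified by luminescence after detection reagent; normalized to 57 uM furafylline.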"}, "[5]": {"molecular_target": "Glucocorticoid receptor (Homo sapiens) (UniProt P04150)", "sequence (P04150 whole entry, looked up, the tested form may be a part)": "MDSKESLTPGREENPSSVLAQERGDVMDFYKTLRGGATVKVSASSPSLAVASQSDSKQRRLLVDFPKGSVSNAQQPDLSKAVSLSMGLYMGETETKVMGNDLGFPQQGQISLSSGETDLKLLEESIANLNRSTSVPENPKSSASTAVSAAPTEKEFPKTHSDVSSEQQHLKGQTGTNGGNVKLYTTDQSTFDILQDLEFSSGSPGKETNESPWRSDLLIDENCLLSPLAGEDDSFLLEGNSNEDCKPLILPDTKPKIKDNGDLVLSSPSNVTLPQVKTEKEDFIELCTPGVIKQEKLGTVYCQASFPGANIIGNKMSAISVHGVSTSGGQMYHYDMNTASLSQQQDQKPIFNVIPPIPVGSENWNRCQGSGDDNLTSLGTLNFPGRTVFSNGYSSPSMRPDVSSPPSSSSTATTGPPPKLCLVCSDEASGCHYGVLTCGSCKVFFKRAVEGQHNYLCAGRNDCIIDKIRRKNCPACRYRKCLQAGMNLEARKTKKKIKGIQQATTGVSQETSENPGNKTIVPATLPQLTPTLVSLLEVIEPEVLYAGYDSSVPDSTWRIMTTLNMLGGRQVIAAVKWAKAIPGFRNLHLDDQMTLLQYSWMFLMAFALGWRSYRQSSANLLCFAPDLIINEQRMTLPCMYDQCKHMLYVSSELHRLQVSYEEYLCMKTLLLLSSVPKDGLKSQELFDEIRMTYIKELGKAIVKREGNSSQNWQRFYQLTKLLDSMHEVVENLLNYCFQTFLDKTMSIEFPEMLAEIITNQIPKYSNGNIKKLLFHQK", "assay": "GR-GFP Redistribution (AID 450;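 active = compounds whose dose series gives a full or clear partial fitted curve of increased nuclear translocation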; also: potency is read from the fitted curve at half-maximal effect)"}, "[6]": {"molecular_target": "Glucocorticoid receptor (Homo sapiens) (UniProt P04150)", "assay": "GR-EFC Redistribution (AID 451; calls by dose curve; also: potency is read from the fitted curve at half-maximal effect)", "conditions": "CHO-K1 GR-EFC translocation, beta-gal luminescence, 2 h", "outline": "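CHO-K1 cells stably expressing nuclear-localized β-gal enzyme acceptor and GR fused C-terminally to the enzyme donor fragment; ligand-driven nuclear translocation restores β-gal by complementation. Compounds titrated up to 46 uM final, 2 h at 37 °C; luminescence read.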"}, "[7]": {"molecular_target": "Mitogen-activated protein kinase 10 (Mus musculus) (UniProt Q61831)", "assay": "JNK3 AlphaScreen Assay (AID 530);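 also: signal reports phosphorylation of biotinylated GST-cJun 1-79 at Ser73 with 10 µM ATP; % is scaled to controls: 0 for no effect and ±100 for the full control effect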", "outline": "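Inhibitors reduce antibody binding to phosphorylated biotin-cJun, lowering AlphaScreen luminescence. Lysates from HepG2 cells pre-activated by IL-1beta plus TNF-alpha supplied JNK3; compounds were titrated.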"}, "[8]": {"molecular_target": "3',5'-cyclic-AMP phosphodiesterase 4B (Homo sapiens) (UniProt Q07343)", "sequence (Q07343 whole entry, looked up)": "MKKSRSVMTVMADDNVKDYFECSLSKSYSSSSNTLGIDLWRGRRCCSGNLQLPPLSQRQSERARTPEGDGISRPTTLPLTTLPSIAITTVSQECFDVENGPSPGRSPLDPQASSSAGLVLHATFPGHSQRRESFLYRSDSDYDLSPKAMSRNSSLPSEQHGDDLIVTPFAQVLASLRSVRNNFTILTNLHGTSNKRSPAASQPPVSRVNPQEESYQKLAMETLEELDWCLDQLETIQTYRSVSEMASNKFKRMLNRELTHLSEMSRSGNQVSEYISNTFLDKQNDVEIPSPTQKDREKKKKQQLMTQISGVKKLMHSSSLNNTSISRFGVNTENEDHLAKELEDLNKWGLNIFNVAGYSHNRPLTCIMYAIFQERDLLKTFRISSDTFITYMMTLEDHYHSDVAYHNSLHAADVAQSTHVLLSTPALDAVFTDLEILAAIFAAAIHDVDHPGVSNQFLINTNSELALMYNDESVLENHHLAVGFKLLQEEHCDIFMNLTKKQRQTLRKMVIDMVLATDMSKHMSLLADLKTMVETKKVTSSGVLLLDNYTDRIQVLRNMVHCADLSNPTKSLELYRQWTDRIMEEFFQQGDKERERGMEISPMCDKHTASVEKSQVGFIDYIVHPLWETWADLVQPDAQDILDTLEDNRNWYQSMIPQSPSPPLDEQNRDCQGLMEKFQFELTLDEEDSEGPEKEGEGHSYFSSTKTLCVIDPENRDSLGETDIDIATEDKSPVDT", "assay": "qHTS Assay for Inhibitors of PDE-IV (AID 607; active = well fitted activation curve with a large enough effect in the main read-out, with a control signal flat, not every such curve was filed as active; also: % of control where 0% means no effect)", "outline": "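Cell-based read-out of cAMP via a modified cyclic nucleotide-gated channel and membrane potential dye (535/590 nm) in HEK293 cells expressing PDE4 endogenously. Compounds tested up to 22.9 uM final; 100 uM RO 20-1724 reference.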"}, "[9]": {"molecular_target": "Cytochrome P450 2C19 (Homo sapiens) (UniProt P33261)", "sequence (P33261 whole entry, looked up)": "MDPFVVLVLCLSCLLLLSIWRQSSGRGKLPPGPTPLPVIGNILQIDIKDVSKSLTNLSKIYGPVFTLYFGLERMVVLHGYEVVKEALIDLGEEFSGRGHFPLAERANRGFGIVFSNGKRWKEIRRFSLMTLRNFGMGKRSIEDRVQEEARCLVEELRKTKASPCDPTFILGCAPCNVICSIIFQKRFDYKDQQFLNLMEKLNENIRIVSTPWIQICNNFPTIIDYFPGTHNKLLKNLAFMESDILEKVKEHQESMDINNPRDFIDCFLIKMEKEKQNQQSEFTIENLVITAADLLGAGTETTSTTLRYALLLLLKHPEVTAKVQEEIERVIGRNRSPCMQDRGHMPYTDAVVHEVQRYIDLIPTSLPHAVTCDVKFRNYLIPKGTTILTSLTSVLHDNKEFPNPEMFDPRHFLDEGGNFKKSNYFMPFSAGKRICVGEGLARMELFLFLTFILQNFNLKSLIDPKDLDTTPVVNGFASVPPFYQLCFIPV", "assay": "qHTS Assay for Inhibitors and Substrates of Cytochrome P450 2C19 (AID 899; active = well fitted inhibition curve with a large enough effect; also: potency is read from the fitted curve at half-maximal effect; nearly all actives have a fitted effect of over 60% in size)", "outline": "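Human CYP2C19 (5nM) with Luciferin-H EGE at 10uM (its KM) in 50mM KPO4 was preincubated with compound for 10 min at 37C. NADPH regeneration started a 60 min 37C reaction. Luciferin was read by luminescence, normalized to 57uM ketoconazole.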"}},
  "note": "Values without a mark were called inactive. Records with an inconclusive call do not appear. Activity calls are given as the source filed them. Unless noted, calls follow the shape of the dose curve; as a rule, active = well fitted curve in either direction with a large enough effect (not every such curve was filed as active); inconclusive = small, poorly fitted or top-dose-only effect, or another doubt; inactive = flat fitted curve, though single readings scatter.",
  "data": [
    {"smiles": "OCCOCCNc1ncnc2c1cnn2-c1ccccc1", "values": [
      {"measurement": "activity change, negative = inhibition", "setting": "[1]", "result": 7, "unit": "%"},
      {"measurement": "activity change, negative = inhibition", "setting": "[2]", "result": 1.59, "unit": "%"},
      {"measurement": "activity, negative = inhibition", "setting": "[3]", "result": -1.47, "unit": "%"}
    ]},
    {"smiles": "Cc1ccc(S(=O)(=O)NCC(=O)OCN2C(=O)c3ccccc3C2=O)cc1", "values": [
      {"measurement": "activity change, negative = inhibition", "setting": "[1]", "result": 2.06, "unit": "%"},
      {"measurement": "activity change, negative = inhibition", "setting": "[2]", "result": -25.1, "unit": "%"},
      {"measurement": "activity, negative = inhibition", "setting": "[3]", "result": 9.1, "unit": "%"}
    ]},
    {"smiles": "N=C1[C@@H](O)[C@]2(I)c3ccccc3N3C(=N)[C@H](O)[C@@H]4c5ccccc5N1[C@@H]4[C@@H]32", "values": [
      {"measurement": "activity change, negative = inhibition", "setting": "[1]", "result": "9.35% [at 7.69 µM]"},
      {"measurement": "Potency", "setting": "[4]", "result": "2.51 µM (active)"},
      {"measurement": "Potency", "setting": "[5]", "result": "> 46", "unit": "µM"},
      {"measurement": "Potency", "setting": "[6]", "result": "> 9.22", "unit": "µM"},
      {"measurement": "activity change, negative = inhibition", "setting": "[7]", "result": "-25.9% [at 11.4 µM]"},
      {"measurement": "Potency", "setting": "[8]", "result": "inactive"},
      {"measurement": "Potency", "setting": "[9]", "result": "3.16 µM (active)"}
    ]},
    {"smiles": "CC(C)Oc1ccc(Cc2c(O)nc(NCCCN(C)C)[nH]c2=O)cc1", "values": [
      {"measurement": "activity change, negative = inhibition", "setting": "[1]", "result": 9.78, "unit": "%"},
      {"measurement": "activity change, negative = inhibition", "setting": "[2]", "result": 3.21, "unit": "%"},
      {"measurement": "activity, negative = inhibition", "setting": "[3]", "result": 4.27, "unit": "%"},
      {"measurement": "Potency", "setting": "[5]", "result": "> 20.6", "unit": "µM"}
    ]},
    {"smiles": "COCCNc1nc2c(c(=O)n(C)c(=O)n2C)n1Cc1cccc(C(F)(F)F)c1", "values": [
      {"measurement": "activity change, negative = inhibition", "setting": "[1]", "result": 13.5, "unit": "%"},
      {"measurement": "activity change, negative = inhibition", "setting": "[2]", "result": 5.18, "unit": "%"},
      {"measurement": "activity, negative = inhibition", "setting": "[3]", "result": 226, "unit": "%"},
      {"measurement": "Potency", "setting": "[5]", "result": "> 20.6", "unit": "µM"}
    ]},
    {"smiles": "CC(=O)OCC(=O)[C@@]1(O)CC[C@H]2[C@@H]3CCC4=CC(=O)C=C[C@]4(C)[C@@]3(Cl)[C@@H](Cl)C[C@@]21C", "values": [
      {"measurement": "activity change, negative = inhibition", "setting": "[1]", "result": 11.8, "unit": "%"},
      {"measurement": "activity change, negative = inhibition", "setting": "[2]", "result": -9, "unit": "%"},
      {"measurement": "activity, negative = inhibition", "setting": "[3]", "result": -0.258, "unit": "%"},
      {"measurement": "Potency", "setting": "[5]", "result": "0.0078 µM (active)"}
    ]},
    {"smiles": "CC(=Nc1ccc(C)c(C)c1)C1=C(O)CCC1=O", "values": [
      {"measurement": "activity change, negative = inhibition", "setting": "[1]", "result": 13.3, "unit": "%"},
      {"measurement": "activity change, negative = inhibition", "setting": "[2]", "result": -8.58, "unit": "%"},
      {"measurement": "activity, negative = inhibition", "setting": "[3]", "result": 24.8, "unit": "%"},
      {"measurement": "Potency", "setting": "[5]", "result": "> 20.6", "unit": "µM"}
    ]},
    {"smiles": "COc1cccc(OC)c1-c1nn2c(-c3ccccc3Cl)nnc2s1", "values": [
      {"measurement": "activity change, negative = inhibition", "setting": "[1]", "result": -22.5, "unit": "%"},
      {"measurement": "activity change, negative = inhibition", "setting": "[2]", "result": -8.73, "unit": "%"},
      {"measurement": "activity, negative = inhibition", "setting": "[3]", "result": -3.22, "unit": "%"},
      {"measurement": "Potency", "setting": "[5]", "result": "> 20.6", "unit": "µM"}
    ]},
    {"smiles": "CCOC(=O)Cc1nnc(Nc2cccc(O)c2)c2ccccc12", "values": [
      {"measurement": "activity change, negative = inhibition", "setting": "[1]", "result": -12.7, "unit": "%"},
      {"measurement": "activity change, negative = inhibition", "setting": "[2]", "result": -6.58, "unit": "%"},
      {"measurement": "activity, negative = inhibition", "setting": "[3]", "result": -17.1, "unit": "%"},
      {"measurement": "Potency", "setting": "[5]", "result": "> 20.6", "unit": "µM"}
    ]},
    {"smiles": "CN1CCN(/C=N/c2sc3c(c2C#N)CCCCC3)CC1", "values": [
      {"measurement": "activity change, negative = inhibition", "setting": "[1]", "result": 4.68, "unit": "%"},
      {"measurement": "activity change, negative = inhibition", "setting": "[2]", "result": 11.9, "unit": "%"},
      {"measurement": "activity, negative = inhibition", "setting": "[3]", "result": -3.82, "unit": "%"},
      {"measurement": "Potency", "setting": "[5]", "result": "> 20.6", "unit": "µM"}
    ]},
    {"smiles": "CN(C)c1ccc(O)c2c1CC1CC3[C@@H](N(C)C)C(=O)C(C(N)=O)=C(O)[C@]3(O)C(=O)C1=C2O", "note": "(some centres not stated)", "values": [
      {"measurement": "activity change, negative = inhibition", "setting": "[1]", "result": 6.78, "unit": "%"},
      {"measurement": "activity change, negative = inhibition", "setting": "[2]", "result": 8.29, "unit": "%"},
      {"measurement": "activity, negative = inhibition", "setting": "[3]", "result": -13.5, "unit": "%"},
      {"measurement": "Potency", "setting": "[5]", "result": "> 20.6", "unit": "µM"}
    ]},
    {"smiles": "C=CCOC(=O)C1=C(C)OC(N)=C(C#N)C1c1ccoc1", "note": "(configuration not stated)", "values": [
      {"measurement": "activity change, negative = inhibition", "setting": "[1]", "result": 21.2, "unit": "%"},
      {"measurement": "activity change, negative = inhibition", "setting": "[2]", "result": -14.1, "unit": "%"},
      {"measurement": "activity, negative = inhibition", "setting": "[3]", "result": -0.879, "unit": "%"},
      {"measurement": "Potency", "setting": "[5]", "result": "> 20.6", "unit": "µM"}
    ]},
    {"smiles": "CN1CCc2c(n(CC(O)CN3C(=O)c4ccccc4S3(=O)=O)c3ccccc23)C1=O", "note": "(configuration not stated)", "values": [
      {"measurement": "activity change, negative = inhibition", "setting": "[1]", "result": 27.1, "unit": "%"},
      {"measurement": "activity change, negative = inhibition", "setting": "[2]", "result": 6.52, "unit": "%"},
      {"measurement": "activity, negative = inhibition", "setting": "[3]", "result": -6.51, "unit": "%"},
      {"measurement": "Potency", "setting": "[5]", "result": "> 20.6", "unit": "µM"}
    ]},
    {"smiles": "Cc1c(C(Nc2ccccn2)c2ccccc2)c(=O)n(-c2ccccc2)n1C", "note": "(configuration not stated)", "values": [
      {"measurement": "activity change, negative = inhibition", "setting": "[1]", "result": -3.17, "unit": "%"},
      {"measurement": "activity change, negative = inhibition", "setting": "[2]", "result": 2.74, "unit": "%"},
      {"measurement": "activity, negative = inhibition", "setting": "[3]", "result": 8.77, "unit": "%"},
      {"measurement": "Potency", "setting": "[5]", "result": "> 20.6", "unit": "µM"}
    ]}
  ]
}
